# Records with an inconclusive call do not appear. Active and inactive are the calls of the source. Calls follow the shape of the dose curve; as a rule, active = well fitted cell-killing curve with a large enough effect in the repeat runs; inconclusive = weak or mixed curves, or effect the other way; inactive = flat fitted curve, though single readings scatter.
# Experiment: qHTS assay to identify small molecule that activate the aryl hydrocarbon receptor (AhR) signaling pathway - cell viability counter screen (AID 743086);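 also: HepG2 liver cells carrying the AhR DRE luciferase reporter; nearly all actives have a fitted effect of over 45% in size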
# Conditions: HepG2-AhR-luc viability, CellTiter-Fluor, 24 h; series mostly up to 70.3 µM
# From the text: U.S. Tox21 Program National Center for Advancing Translational Sciences [NCATS] NIH Chemical Genomics Center [NCGC] U.S. Environmental Protection Agency [EPA] National Institutes of Environmental Health Sciences [NIEHS] National Toxicology Program [NTP] U.S. Food and Drug Administration [FDA] Tox21 Assay overview: The Aryl hydrocarbon Receptor (AhR), a member of the family of basic helix-loop-helix transcription factors, is crucial to adaptive responses to environmental changes. AhR mediates cellular responses to environmental pollutants such as aromatic hydrocarbons through induction of phase I and II enzymes but also interacts with other nuclear receptor signaling pathways A cell based HepG2-AhR-luc assay (HG2L7.5c1 cell line, developed by Dr. Michael S. Denison, University of California at Davis) was used to assess the activation of AhR. HepG2 (human hepatocellular carcinoma) cells were stably transfected with an Ah receptor-responsive firefly luciferase reporter gene plasmid containing 20 dioxin responsive elements and luciferase reporter gene. Increased luciferase activity can be used to identify the compounds that induce AhR activation. The cytotoxicity of the compounds screened against the HepG2-AhR-luc cell line was tested in parallel by measuring the cell viability using CellTiter-Fluor assay in the same wells.
# Tox21 Assay Protocol Summary: 4000 cells in 5 uL/well were dispensed into white wall/solid bottom 1536-well plates using a Multidrop Combi (Thermo Fisher Scientific Inc., Waltham, MA) dispenser. After the assay plates were incubated at 37C for 5 h, 23 nL of compound or DMSO vehicle was transferred to the assay plates by a pintool station (Kalypsys, San Diego, CA). The plates were incubated at 37C for 24 hr. For cell viability measurement, 1 ul/well of CellTiter-Fluor reagent (Promega, Madison, WI) was added into the assay plates using a Flying Reagent Dispenser (FRD) (Aurora Discovery, CA),and then the assay plates were incubated at 37C for 30 min. The fluorescence intensity in the plates was measured using a ViewLux plate reader (PerkinElmer, Shelton, CT), followed by the addition of 4 uL of ONE-Glo Luciferase Assay reagent (Promega) using an FRD (Aurora Discovery). After the assay plates were incubated at room temperature for 30 min, luminescence intensity was measured using a ViewLux plate reader (Perkin Elmer).
row,SMILES,outcome
1,CC(=O)Nc1cccc(O)c1,inactive
2,CSCCC=O,inactive
3,CCCCCCCCC/C=C/CC1CC(=O)OC1=O (stereo not given),inactive
4,Cc1cnc(C(=O)NCCc2ccc(S(=O)(=O)NC(=O)NC3CCCCC3)cc2)cn1,inactive
5,N[C@@H](Cc1cc(I)c(Oc2cc(I)c(O)c(I)c2)c(I)c1)C(=O)O,inactive
6,CC1=CC(=O)NS(=O)(=O)O1,inactive
7,CC(=O)CC(=O)Nc1ccccc1,inactive
8,C#C[C@]1(O)CC[C@H]2[C@@H]3CCC4=CC(=O)CC[C@@H]4[C@H]3CC[C@@]21C,inactive
9,CCCCC(CC)CO (stereo not given),inactive
10,CCc1ccc(CCOc2ccc(CC3SC(=O)NC3=O)cc2)nc1 (stereo not given),inactive
11,C[C@H]1C[C@H]2[C@@H]3CCC4=CC(=O)C=C[C@]4(C)[C@@]3(F)[C@@H](O)C[C@]2(C)[C@@]1(O)C(=O)CO,inactive
12,O=C(O)c1ccc2c(c1)C(=O)OC2=O,inactive
13,O=c1[nH]c(=O)n([C@H]2C[C@H](O)[C@@H](CO)O2)cc1Br,inactive
14,CCCSc1ccc2nc(NC(=O)OC)[nH]c2c1,inactive
15,O=C(O)CCCCCCCCCCC(=O)O,inactive
16,CCCCCCCCCCCCCCO,inactive
17,CCCCOC(=O)COc1ccc(Cl)cc1Cl,inactive
18,CCCCCOC(C)=O,inactive
19,O=C(O)c1ccccc1C(c1ccc(O)cc1)c1ccc(O)cc1,inactive
20,CC(C)(C)[C@@H](O)[C@@H](Cc1ccc(Cl)cc1)n1cncn1,inactive

row,SMILES,outcome
1,c1ccc2scnc2c1,inactive
2,Nc1ccccc1[N+](=O)[O-],inactive
3,FC(F)(F)c1ccc(Cl)c(Cl)c1,inactive
4,O=[N+]([O-])c1ccc(/C=C/c2ccc([N+](=O)[O-])cc2S(=O)(=O)O)c(S(=O)(=O)O)c1,inactive
5,O=S1(=O)CC=CC1,inactive
6,CCCCCCCCCCCCCCCO,inactive
7,O=C(OCCOCCOC(=O)c1ccccc1)c1ccccc1,inactive
8,CC(C)c1ccc(S(=O)(=O)O)cc1,inactive
9,OCCOCCOCCO,inactive
10,O=C1CCC(N2C(=O)c3ccccc3C2=O)C(=O)N1 (stereo not given),inactive
11,O=C(O)[C@H](O)[C@@H](O)[C@H](O)[C@H](O)CO,inactive
12,CC1CCC(C(C)C)C(O)C1 (stereo not given),inactive
13,C[C@H]1C[C@@H]2[C@H]([C@@H](O)C[C@@]3(C)[C@H]2CC[C@]3(O)C(=O)CO)[C@@]2(C)C=CC(=O)C=C12,inactive
14,CCCCCCCCCCCCOCCO,inactive
15,CN(C)CCOCCN(C)C,inactive
16,CC1=C(C)S(=O)(=O)CCS1(=O)=O,inactive
17,Cc1ccc(N(C)C)cc1,inactive
18,O=c1[nH]nnc2ccccc12,inactive
19,O=C(CC(C(=O)OC1CCCCC1)S(=O)(=O)O)OC1CCCCC1 (stereo not given),inactive
20,O=c1[nH]c(=O)n([C@H]2CCCO2)cc1F,inactive

# — PubChem BioAssay (Tox21)
